For 15 compounds, growth results are on record in PubChem BioAssay (NCI).

Among the test systems are SR leukemia; RPMI-8226 leukemia; OVCAR-8 ovarian; OVCAR-5 ovarian; OVCAR-4 ovarian; SK-OV-3 ovarian; IGROV1 ovarian; OVCAR-3 ovarian; HS 578T breast; NCI/ADR-RES ovarian.
Common to all, as to test: NCI-60 one-dose screen, 48 h (100 = growth as untreated, 0 = no growth, -100 = all killed)
Details in all cases: 10 µM unless noted

About 83,000 compounds went through this panel and 20% of them were active in at least one assay; those are over-represented in the sample as a whole.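 48-hour exposure, single concentration, 96-well plates; percent growth endpoint where 0 means no net growth. Active: below 10.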 A number with no mark means an inactive call. The source made the active and inactive calls.

For `O=C1C=Cc2ccccc2/C1=C/c1nc(-c2ccccc2)oc1O`, the growth with SR leukemia was 91.1%; in the assay with RPMI-8226 leukemia it was 104%; in the assay on OVCAR-8 ovarian, 94.7%; in the assay with OVCAR-5 ovarian, 97.2%; with OVCAR-4 ovarian it was 85.2%; with SK-OV-3 ovarian, 86.6%. Also, the growth in the assay on IGROV1 ovarian was 71.8%; with OVCAR-3 ovarian it was 91.6%; in the assay on HS 578T breast, 102%; with NCI/ADR-RES ovarian, 85.7%.

Turning to `NC1=C(Br)C(=O)c2ncccc2C1=O`, the growth in the assay on SR leukemia is -27.8% (active); with RPMI-8226 leukemia, 0.625% (active); in the assay with OVCAR-8 ovarian, 10.3%; with OVCAR-5 ovarian, -49.4% (active); in the assay with OVCAR-4 ovarian, -89.5% (active); in the assay on SK-OV-3 ovarian, 34.9%. For the same compound, the growth was -5.9% (active) in the assay on IGROV1 ovarian, -11.9% (active) with OVCAR-3 ovarian, -13.1% (active) in the assay on HS 578T breast and 9.48% (active) in the assay with NCI/ADR-RES ovarian.

In the case of `O=[N+]([O-])CC(O)c1ccccc1` (stereo not given), the growth in the assay on SR leukemia was 88.2%; in the assay with RPMI-8226 leukemia it was 89.7%; in the assay with OVCAR-8 ovarian, 97.7%; with OVCAR-5 ovarian it was 95.7%; in the assay with OVCAR-4 ovarian, 93.8%; in the assay with SK-OV-3 ovarian, 118%. For the same compound, the growth is 112% with IGROV1 ovarian, 121% in the assay on OVCAR-3 ovarian, 125% with HS 578T breast and 101% in the assay with NCI/ADR-RES ovarian.

In the case of `COC(=O)Nc1nc2ccc(C3(c4ccc(F)cc4)OCCO3)cc2[nH]1`, the growth was 25.2% with SR leukemia; 10.4% with RPMI-8226 leukemia; 21.1% in the assay on OVCAR-8 ovarian; 47.5% with OVCAR-5 ovarian; 68.4% in the assay on OVCAR-4 ovarian; 22% in the assay on SK-OV-3 ovarian. Further, the growth in the assay on IGROV1 ovarian is 29.8%; in the assay on OVCAR-3 ovarian, 4.74% (active); in the assay with HS 578T breast, 37.7%; in the assay on NCI/ADR-RES ovarian it was 24.2%.

Regarding `CSc1nc(C)c(C(=O)CCN2CCN(c3ccccn3)CC2)s1`, the growth is 94.3% in the assay with SR leukemia; 80.1% with RPMI-8226 leukemia; 98.4% in the assay on OVCAR-8 ovarian; 104% in the assay with OVCAR-5 ovarian; 97.5% with OVCAR-4 ovarian; 102% in the assay with SK-OV-3 ovarian. Moreover, the growth was 119% with IGROV1 ovarian, 104% in the assay with OVCAR-3 ovarian, 102% with HS 578T breast and 110% in the assay on NCI/ADR-RES ovarian.

For the compound `CC(=O)C1Cc2ccccc2C1=O` (stereo not given), the growth with SR leukemia is 108%; with RPMI-8226 leukemia, 117%; in the assay with OVCAR-8 ovarian it was 119%; with OVCAR-5 ovarian it was 101%; in the assay with OVCAR-4 ovarian it was 104%; in the assay with SK-OV-3 ovarian, 96.1%. Besides, the growth with IGROV1 ovarian is 116%; in the assay with OVCAR-3 ovarian it was 112%; in the assay on HS 578T breast it was 103%; in the assay with NCI/ADR-RES ovarian, 104%.

`CC1(C)OC2C(COC(c3ccccc3)(c3ccccc3)c3ccccc3)OC(c3c[nH]c4c(N)ncnc34)C2O1` (stereo not given): the growth was 28.3% in the assay with SR leukemia; 27.4% in the assay on RPMI-8226 leukemia; 56.1% in the assay with OVCAR-8 ovarian; 82.9% with OVCAR-5 ovarian; 50.1% with OVCAR-4 ovarian; 70% with SK-OV-3 ovarian. The growth in the assay with IGROV1 ovarian is 75.5%; in the assay with OVCAR-3 ovarian, 53.8%; in the assay with HS 578T breast it was 77.5%; with NCI/ADR-RES ovarian it was 86.9%.

As for `CCCCCCCCCCCCCCCCCC1=NCCCN1CCO`, the growth in the assay with SR leukemia was 95.6%; in the assay with RPMI-8226 leukemia, 103%; with OVCAR-8 ovarian it was 101%; in the assay on OVCAR-5 ovarian, 98.5%; with OVCAR-4 ovarian it was 112%; in the assay with SK-OV-3 ovarian, 97.6%. Besides, the growth in the assay on IGROV1 ovarian is 105%; in the assay with OVCAR-3 ovarian, 114%; in the assay on HS 578T breast, 101%; in the assay with NCI/ADR-RES ovarian, 105%.

As for `CCCCC(C=O)(C=C=C(C)C)CC` (stereo not given), the growth was 108% in the assay with SR leukemia; 98% in the assay on RPMI-8226 leukemia; 98.5% with OVCAR-8 ovarian; 98.3% in the assay on OVCAR-5 ovarian; 96.5% in the assay on OVCAR-4 ovarian; 98% in the assay on SK-OV-3 ovarian. The growth was 110% with IGROV1 ovarian, 107% in the assay on OVCAR-3 ovarian, 112% in the assay with HS 578T breast and 106% in the assay with NCI/ADR-RES ovarian.

`CC[n+]1ccc(Nc2ccc(NC(=O)c3ccc(Nc4cc[n+](CC)c5ccc([N+](=O)[O-])cc45)cc3)cc2)cc1`: the growth is 75.7% in the assay with SR leukemia; 41.9% in the assay with RPMI-8226 leukemia; 79% with OVCAR-8 ovarian; 107% in the assay with OVCAR-5 ovarian; 56.8% with OVCAR-4 ovarian; 84.5% in the assay with SK-OV-3 ovarian. For the same compound, the growth in the assay on IGROV1 ovarian is 115%; in the assay with OVCAR-3 ovarian, 91.8%; in the assay with HS 578T breast, 97%; in the assay with NCI/ADR-RES ovarian, 106%.

As to `Cc1cc(Br)c2nsnc2c1[N+](=O)[O-]`, the growth in the assay on SR leukemia is 19.2%; in the assay on RPMI-8226 leukemia it was 23.9%; in the assay with OVCAR-8 ovarian it was 52.8%; in the assay on OVCAR-5 ovarian it was 72.8%; in the assay on OVCAR-4 ovarian, 47.7%; in the assay on SK-OV-3 ovarian it was 91.3%. The growth was 27.4% with IGROV1 ovarian, 57% in the assay with OVCAR-3 ovarian, 47% in the assay on HS 578T breast and 50.5% in the assay on NCI/ADR-RES ovarian.

For `CCCCC(CCc1ccc([N+](=O)[O-])cc1)(C(C)=O)C(=O)OCC` (stereo not given), the growth with SR leukemia was 63.5%; in the assay on RPMI-8226 leukemia, 96.2%; with OVCAR-8 ovarian it was 104%; in the assay with OVCAR-5 ovarian it was 105%; with OVCAR-4 ovarian, 89.5%; in the assay with SK-OV-3 ovarian, 112%. Also, the growth is 101% in the assay with IGROV1 ovarian, 96.4% in the assay on OVCAR-3 ovarian, 92% with HS 578T breast and 104% in the assay on NCI/ADR-RES ovarian.

For the compound `O=C(C[P+](c1ccccc1)(c1ccccc1)c1ccccc1)c1ccccc1`, the growth with SR leukemia was 90.4%; in the assay with RPMI-8226 leukemia it was 92.6%; with OVCAR-8 ovarian it was 95.9%; in the assay on OVCAR-5 ovarian, 89.6%; in the assay with OVCAR-4 ovarian it was 83.9%; in the assay with SK-OV-3 ovarian, 104%. The growth in the assay on IGROV1 ovarian was 89.5%; with OVCAR-3 ovarian, 93.8%; in the assay with HS 578T breast it was 96.9%; with NCI/ADR-RES ovarian, 82.8%.

As for `CCN(CC)CC(O)c1cc(-c2ccc(Cl)cc2)nc2cc(Cl)ccc12` (stereo not given), the growth in the assay with SR leukemia is -12.3% (active); with RPMI-8226 leukemia, 34.4%; with OVCAR-8 ovarian, 38%; in the assay on OVCAR-5 ovarian, 14.2%; in the assay on OVCAR-4 ovarian it was 53.3%; in the assay with SK-OV-3 ovarian it was 60%. Further, the growth in the assay on IGROV1 ovarian was 10.3%; in the assay on OVCAR-3 ovarian, 56.8%; in the assay with HS 578T breast, 40.6%; with NCI/ADR-RES ovarian, 29.8%.

`CN(C)c1ccc(C(C#N)(c2ccccc2)c2ccc(N(C)C)cc2)cc1`: the growth is 15.9% in the assay on SR leukemia; 14.9% in the assay on RPMI-8226 leukemia; 23.4% in the assay on OVCAR-8 ovarian; 106% in the assay on OVCAR-5 ovarian; 83.5% with OVCAR-4 ovarian; 92.5% in the assay with SK-OV-3 ovarian. Further, the growth in the assay with IGROV1 ovarian is 83%; with OVCAR-3 ovarian, 72.3%; with HS 578T breast, 33.2%; with NCI/ADR-RES ovarian it was 73.8%.
